# Screens (PubChem BioAssay)
# Rows were chosen to be rich in hits. Some 5.8% of all compounds tested hit in one or more screens of this group.
# GBA activity: modulators of human glucocerebrosidase; purified enzyme, resorufin glucoside fluorescence (screen aimed at inhibitors), 20 min; Potency, µM; P04062; 48,000 compounds, 1.1% hits; in the data active means potency below about 15 µM; inconclusive means mostly about 16 µM to 33 µM;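 further: the screen sought inhibitors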
# Target sequence (P04062 whole entry, looked up): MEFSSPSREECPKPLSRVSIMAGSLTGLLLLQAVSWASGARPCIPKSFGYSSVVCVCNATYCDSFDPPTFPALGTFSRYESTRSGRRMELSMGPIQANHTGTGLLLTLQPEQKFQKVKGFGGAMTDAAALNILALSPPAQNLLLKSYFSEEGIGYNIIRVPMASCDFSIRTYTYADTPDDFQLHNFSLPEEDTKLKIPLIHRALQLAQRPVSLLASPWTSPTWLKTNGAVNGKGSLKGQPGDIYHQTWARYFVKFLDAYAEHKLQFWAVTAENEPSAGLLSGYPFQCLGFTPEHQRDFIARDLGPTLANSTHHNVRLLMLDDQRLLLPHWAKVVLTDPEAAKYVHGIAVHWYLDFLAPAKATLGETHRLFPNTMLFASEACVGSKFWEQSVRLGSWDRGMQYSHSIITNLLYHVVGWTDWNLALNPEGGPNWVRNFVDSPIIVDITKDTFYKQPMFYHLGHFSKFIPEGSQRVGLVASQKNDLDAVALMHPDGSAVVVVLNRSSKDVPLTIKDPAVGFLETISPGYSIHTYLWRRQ
#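 Compounds titrated against 0.2 nM normal enzyme, 30 uM resorufin beta-D-glucopyranoside substrate, citrate/phosphate buffer with taurocholate and tween-20, pH 5.9. Reaction ran 20 min at room temperature; fluorescence (Ex 548/Em 600) gave AC50.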
# Luciferase inh: firefly luciferase inhibition. P08659. purified firefly luciferase, luminescence, 8 min. Potency, µM (titrated, usually from 57.1 µM), usual class: inhibitors. 72,000 compounds, 2.2% hits. AID 411; further: nearly all actives have a fitted effect of over 40% in size
#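 Luminescence read-out after 8 min at room temperature; enzyme reaction used luciferin plus 10 uM ATP (linear range) in imidazole buffer pH 7.2 with KCl, MgCl2, Tween 20 and BSA. Each sample was run as a titration.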
# TSHR agonist: TSH receptor (human) agonism; P16473; HEK293-CNG-TSHR cells (CNG channel as cAMP sensor), membrane potential dye, cAMP; Potency, µM (doses to about 57.1 µM), actives largely listed as activators; 73,000 compounds, 0.48% hits; active means well fitted activation curve with a large enough effect in the main read-out, with a control signal flat, not every such curve was filed as active; inconclusive means small, poorly fitted or top-dose-only effect, or a change in a side signal; inactive means no such curve, though single readings can be large or run the other way; reference of the percent scale not stated here;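 further: the control signal comes from parental cells without the receptor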
#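 HEK 293 cells stably expressing TSHR and a cAMP-gated CNG channel; parental CNG-only cells as counterscreen. Cells preloaded 60 min with membrane potential dye plus 100 uM RO 20-1724, then compound 30 min; fluorescence read at 590 nm.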
# PK Bst: alters activity of Bacillus stearothermophilus pyruvate kinase; purified pyruvate kinase, luminescence ATP production; ribose 5-phosphate activator present at AC10; Potency, µM; 51,000 compounds, 1.2% hits; AID 361; in the data active means potency below about 11 µM; inconclusive means mostly about 12 µM to 25 µM;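 the screen sought inhibitors and activators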
# HEK293 cAMP ctrl: parental HEK293 cAMP activation (counter-screen); Potency, µM (highest dose often 57.1 µM), actives largely listed as activators; 73,000 compounds, 2.5% hits; parental HEK293 CNG cAMP sensor, membrane potential fluorescence; further: nearly all actives have a fitted effect of over 55% in size
#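 Parental HEK 293 cells stably expressing a cAMP-gated CNG channel were loaded with membrane potential dye containing 100 uM RO 20-1724 for 60 min. Compound added for 30 min; depolarization read as fluorescence intensity at 590 nm.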
# Numbers stand for hits; – = inactive; ? = inconclusive; · = no result given; ! = a repeat was not active; [ ] = dose if it differs, or a comment. Unless noted, the call rests on the fitted dose curve; in most records, active means well fitted curve in the direction sought with a large enough effect; inconclusive means small, poorly fitted or top-dose-only effect, or another doubt; inactive means no such curve, though single readings can be large; an effect the other way counts as inactive or inconclusive.
SMILES,GBA activity,Luciferase inh,TSHR agonist,PK Bst,HEK293 cAMP ctrl
C[C@H](NC(=O)/C(C#N)=C/c1ccc(O)c(O)c1)c1ccccc1,·,–,?,·,?
Nc1ccc(-c2nc3c(Cl)c(N)ccc3[nH]2)cc1,·,16µM,–,–,–
CCC(=O)N[C@@H]1CCc2cccc(OC)c2C1,·,25µM,–,·,–
CC(=O)OCC1OC(C#Cc2ccc(F)cc2F)C=CC1OC(C)=O (stereo not given),·,·,·,·,–[11.4 µM]
Cn1c(Nn2cnnc2)nc2ccccc21,–,–,?,–,3.2µM
COc1ccc(CNc2ccnc(-c3ccccc3OC)n2)c(OC)c1,·,–[2.29 µM],·,·,–
CC(C)(C)n1ncc2c(=O)n(CC(=O)OCc3ccccc3)cnc21,–,0.4µM,–,0.54,–
COc1ccc(NC(=O)c2ccc3c(c2)C(=O)N(Cc2cccnc2)C3=O)c(OC)c1,5,–,–,–,–
COc1ccc(NC(=O)CSc2nnc(-c3ccccc3)n2Cc2ccco2)c(OC)c1,–,–,–,–,–
O=C(NCc1ccco1)c1cc(-c2cccnc2)nc2ccccc12,–,–,–,–,–
COc1ccc(Nc2nc(N)nc(CN3CCC(Cc4ccccc4)CC3)n2)cc1,·,–,–,·,–
Cn1c(C(=O)NCc2ccco2)cc2c(=O)[nH]c3ccccc3c21,–,–,–,4.4,–
C=CCSc1nnc(-c2ccc(Cl)cc2Cl)o1,·,7.9µM,–[11.4 µM],·,–[11.4 µM]
O=C(Nc1ccc(NC(=O)C2CCCCC2)cn1)c1ccco1,9.8,5.01µM,–,–,–
Cc1cc(C)c2nc(-c3ccccn3)cc(C(=O)Nc3cc(C)on3)c2c1,–,–,?,–,16µM
COc1ccc2c3c(ccc2c1)N[C@H](C(=O)O)CC3,·,3.2µM,–[11.4 µM],·,–[11.4 µM]
CC(C)Cn1cc(C(=O)NCC2CCCO2)c2c3ccccc3n(C)c2c1=O (stereo not given),–,–,–,·,–
COc1ccc(-c2nnc(SCc3nnc(-c4ccc(Cl)cc4)o3)n2-c2ccccc2)cc1,·,–,?,·,16µM
O=Nc1c(-c2c(O)[nH]c3ccccc23)[nH]c2ccccc12,·,25µM!,?,·,–
Nc1ccc2oc(-c3ccccc3Cl)nc2c1,·,3.16µM,·,3,·
O=C(c1cc2ccccc2oc1=O)N1CCN(c2ccc(N3CCOCC3)nn2)CC1,·,16µM,–,·,–
Cc1ccccc1Cc1c(C)nc2nc(SCC(=O)NCc3ccco3)nn2c1C,–,–,–[11.4 µM],–,–
Cc1ccnc(NC(=O)CCc2c(C)nc3ncnn3c2C)c1,–,–,–[11.4 µM],–,–
O=C(O)Cn1c(-c2ccccc2)nc2ccccc21,–,–,–[11.4 µM],–,–
COC(=O)[C@@H]1CC[C@H](C)[C@@H](c2ccc(C)cc2)N1C(=O)c1ccc(/C=N\O[C@@H]2O[C@H](COC(C)=O)[C@H](OC(C)=O)[C@H](OC(C)=O)[C@H]2OC(C)=O)cc1,·,–[11.4 µM],–[11.4 µM],·,–[11.4 µM]
SMILES,GBA activity,Luciferase inh,TSHR agonist,PK Bst,HEK293 cAMP ctrl
N#CCc1ccccc1[N+](=O)[O-],·,·,–,·,–
Cn1c2ccccc2c2c(C(=O)NCC3CCCO3)cn(C3CCCC3)c(=O)c21 (stereo not given),–,13µM,–,·,–
O=C(c1ccc(N2CN(C(=O)c3ccco3)c3nc4ccccc4nc32)cc1)N1CCOCC1,–,–,1.3µM,·,–
FC(F)(F)c1cc(NC(=S)N2c3ccccc3-n3cccc3[C@H]2c2cccnc2)cc(C(F)(F)F)c1,·,–[11.4 µM],–[11.4 µM],·,–[11.4 µM]
Cc1ccccc1Cn1cc(S(=O)(=O)CC(=O)N2CCCCC2)c2ccccc21,–,–,?,–,32µM
NC(N)=NC(N)=Nc1ccc(S(=O)(=O)O)cc1,·,–[11.4 µM],–[11.4 µM],·,–[11.4 µM]
O=C(Nc1ccc2c(c1)CCC2)c1cnccn1,–,25µM,–,·,–
CCOC(=O)c1[nH]c(C)c(C(=O)NC2CCCC2)c1C,·,–,?,·,25µM
COc1cccc(NC(=O)c2oc3ccccc3c2NC(=O)c2ccc3c(c2)OCO3)c1,–,4µM,·,–,–
COc1ccc(COC(=O)N/N=C2/C[C@@H](O)[C@@H](O)[C@@H]3[C@@H]4C(=O)N(C5CCCCC5)C(=O)[C@H]4CC[C@H]23)cc1,·,–[11.4 µM],–[11.4 µM],·,–[11.4 µM]
O=C(c1ccco1)N1CCC2(CC1)CCN(C(c1ccccc1)c1ccccc1)CC2,·,–[11.4 µM],–,·,–
NNc1nncc2ccccc12,·,4µM,–,·,–
CC1(C)CC(=O)C(C(c2cccc(O)c2O)C2C(=O)CC(C)(C)CC2=O)C(=O)C1,·,–[11.4 µM],–[11.4 µM],·,–[11.4 µM]
CCOC(=O)c1cc(NC(=O)c2cnccn2)cc(C(=O)OCC)c1,–,–,–,–,–
Cc1noc(C)c1CSc1nc2ccccc2c(=O)n1-c1ccc(F)cc1F,–,–,?,–,16µM
CN1/C(=C\C(=O)COC(=O)C2COc3ccccc3O2)C(C)(C)c2ccccc21 (stereo not given),–,–,–,–,–
CSc1nnc2c3cc(C)ccc3n(Cc3ccccc3)c2n1,–,–,?,–,16µM
CC(=O)OC[C@@H]1O[C@H](CCO/N=C(\C)CCN2CCc3nc(-c4ccccc4)c(-c4ccccc4)cc3C2)C=C[C@@H]1OC(C)=O,·,–[11.4 µM],–[11.4 µM],·,–[11.4 µM]
COc1ccc(NC(=O)c2cccnc2)c(OC)c1,·,–,?,·,?
Cc1cc(=O)[nH]c(SCCOc2ccc(OC(C)C)cc2)n1,–,16µM,–,·,–
COc1cccc(-c2ccc(-c3noc(-c4ccccc4F)n3)c(OC)n2)c1,10,–,–,–,–
Nc1nc(N2CCCCC2)nc2ccccc12,·,–,–,8.5,–
COc1ccc(-c2cc(C(F)(F)F)nc(NCc3ccco3)n2)cc1OC,–,–,?,–,10µM
Cc1csc(NC(=O)Nc2cccc(Cl)c2)n1,·,7.9µM,–,·,–
Cn1c(=O)c(-c2cccs2)nc2cncnc21,·,–[11.4 µM],–,·,–
SMILES,GBA activity,Luciferase inh,TSHR agonist,PK Bst,HEK293 cAMP ctrl
N#C[C@@H](N=Nc1ccccc1C(=O)O)C(N)=O,·,–[11.4 µM],–[11.4 µM],·,–[11.4 µM]
FC(F)(F)c1cc(-c2ccccc2)nc(N2CCCCC2)n1,–,–,–,–,–
N[C@@H](Cc1nn[nH]n1)C(=O)O,·,–[11.4 µM],–[11.4 µM],·,–[11.4 µM]
c1csc(-c2nc3ccccc3[nH]2)c1,–,?,–,·,–
O=c1c(-c2cc(F)cc(F)c2)nc2cncnc2n1C1CC1,·,–[11.4 µM],?,·,?
CC(C)C(c1nnnn1C1CCCCC1)N1CCc2ccccc2C1 (stereo not given),·,–,?,–,5µM
O=C(Cn1c(=O)oc2ccccc21)Nc1ccc(S(=O)(=O)N2CCCCC2)cc1,–,–,–,–,–
O=C(O)c1cncc(C(=O)O)c1,·,–[11.4 µM],–[11.4 µM],·,–[11.4 µM]
CCN(CC)CCOC(=O)[C@@H](Cc1cccc2ccccc12)C[C@@H]1CCCO1,·,–,–,·,–
CCCCC#CC1C=CC(Oc2ccc(C(=O)OC)cc2)C(COC(=O)OCC)O1 (stereo not given),·,·,–[11.4 µM],·,–[11.4 µM]
CCCCc1c2ccccc2nc2[nH]c3ccccc3c12,·,·,?,·,12.6µM
CC(=O)c1n[nH]nc1NC(=O)c1ccccc1,–,–,–,–,–
Cc1ccc(C(=O)/C=C/Nc2ccccn2)cc1,·,0.4µM,·,0.75,·
Cc1ccc(S(=O)(=O)N2CCN(C(=O)COc3ccc(-c4nnco4)cc3)CC2)cc1,–,–,–,–,–
CCOC(=O)CCc1c(C)c2ccc(OC(C)C(=O)OCC)c(C)c2oc1=O (stereo not given),?,–,?,–,20µM
